The antibiotic and cytotoxicity screens of Wong et al. (2023)
In all, about 39,000 compounds went through this assay and about 3,300 (8.5%) were called active. The full list was thinned out, with actives kept by preference.

test system: HepG2; assay: cytotoxicity call (relative viability < 0.9); conditions: 10 µM

Question: For `CN(C)CC(=O)N1CC(=O)N2[C@@H](CO)[C@H](c3ccc(C#Cc4cccnc4)cc3)[C@@H]2C1`, which cytotoxicity call is on record?
Answer: inactive

Question: `C[C@H]1CN([C@@H](C)CO)C(=O)c2cccc(NC(=O)Nc3cccc4ccccc34)c2O[C@@H]1CN(C)S(=O)(=O)c1ccc(Cl)cc1` was tested. Which cytotoxicity call did it give?
Answer: inactive

Question: For `CO[C@H]1CN(C)C(=O)c2ccc(NS(=O)(=O)c3cn(C)cn3)cc2OC[C@H](C)N(CC2CC2)C[C@H]1C`, which cytotoxicity call is on record?
Answer: inactive

Question: For `Cc1ccc(S(=O)(=O)Nc2ccc3c(c2)C(=O)N([C@@H](C)CO)C[C@@H](C)[C@H](CN(C)C(=O)Nc2ccc(C(F)(F)F)cc2)OCCCC[C@@H](C)O3)cc1`, which cytotoxicity call is on record?
Answer: inactive

Question: `COC(=O)[C@@H]1N2C(=O)[C@@H](N3C[C@](C)(OC)O[C@@H](Cc4ccccc4)[C@H]3/C=C/C3CC3)[C@H]2SC1(C)C` was tested. Which cytotoxicity call did it give?
Answer: inactive

Question: For `COc1ccc(S(=O)(=O)N(C)C[C@H]2Oc3ccc(N(C)C)cc3C(=O)N([C@@H](C)CO)C[C@H]2C)cc1`, which cytotoxicity call is on record?
Answer: inactive

Question: With `C[C@@H]1CCCCO[C@H](CN(C)C)[C@@H](C)CN([C@H](C)CO)C(=O)c2cc(NC(=O)Nc3ccc(C(F)(F)F)cc3)ccc2O1` as the compound, how does the cytotoxicity call read?
Answer: inactive

Question: How did the cytotoxicity call turn out when `COc1ccccc1C(=O)Nc1ccc2c(c1)C(=O)N(C)[C@@H]1CC[C@@H](CC(=O)NCc3ccc(Cl)c(Cl)c3)O[C@H]1CO2` was run?
Answer: inactive

Question: How did the cytotoxicity call turn out when `C[C@@H]1CCCCO[C@@H](CN(C)S(=O)(=O)c2cn(C)cn2)[C@@H](C)CN([C@H](C)CO)C(=O)c2cc(NS(=O)(=O)c3ccccc3)ccc2O1` was run?
Answer: inactive

Question: Which cytotoxicity call does the source give for `COc1ccc(NC(=O)N(C)C[C@@H]2OCCCC[C@@H](C)Oc3ccc(NS(=O)(=O)c4ccc(Cl)cc4)cc3C(=O)N([C@@H](C)CO)C[C@@H]2C)cc1` here?
Answer: inactive

Question: Which cytotoxicity call does the source give for `Cc1ccc(S[C@]2(C(=O)NC3CC3)CC(=O)N(C3Cc4ccccc4C3)[C@@H]2c2ccc(CO)cc2I)cc1` here?
Answer: inactive

Question: Which cytotoxicity call does the source give for `C[C@H]1CCCCO[C@@H](CN(C)C(=O)Nc2ccc(C(F)(F)F)cc2)[C@@H](C)CN([C@@H](C)CO)C(=O)c2cc(NS(=O)(=O)c3ccc(F)cc3)ccc2O1` here?
Answer: inactive

Question: For `Cc1noc(C)c1NC(=O)N(C)C[C@H]1Oc2c(NC(=O)Cn3cnnn3)cccc2C(=O)N([C@H](C)CO)C[C@@H]1C`, which cytotoxicity call is on record?
Answer: inactive

Question: Which cytotoxicity call does the source give for `Cc1ccc(S(=O)(=O)Nc2ccc3c(c2)C(=O)N([C@H](C)CO)C[C@H](C)[C@H](CN(C)S(=O)(=O)c2ccc(C)cc2)OCCCC[C@@H](C)O3)cc1` here?
Answer: inactive

Question: For `C[C@H]1CN([C@@H](C)CO)C(=O)Cc2cc(NC(=O)Nc3ccc4c(c3)OCO4)ccc2O[C@@H]1CN(C)Cc1ccc(Oc2ccccc2)cc1`, which cytotoxicity call is on record?
Answer: inactive

Question: How did the cytotoxicity call turn out when `C[C@H]1CN([C@@H](C)CO)C(=O)c2cccc(NC(=O)c3ccncc3)c2O[C@@H]1CN(C)Cc1ccc(-c2ccccc2)cc1` was run?
Answer: inactive

Question: For `C[C@@H]1CN([C@@H](C)CO)C(=O)c2cccc(NC(=O)C3CCOCC3)c2O[C@H]1CN(C)S(=O)(=O)c1cn(C)cn1`, which cytotoxicity call is on record?
Answer: inactive

Question: How did the cytotoxicity call turn out when `CCNC(=O)[C@H]1[C@H](CO)[C@H]2Cn3c(ccc(-c4ccc(OC)cc4)c3=O)[C@@H]1N2S(C)(=O)=O` was run?
Answer: inactive

Question: Which cytotoxicity call does the source give for `O=C(C[C@@H]1CC[C@@H]2[C@H](COC[C@@H](O)CN2C(=O)c2cccnc2)O1)NCc1ccc(-c2ccccc2)cc1` here?
Answer: inactive

Question: How did the cytotoxicity call turn out when `C[C@@H]1CN([C@H](C)CO)C(=O)c2cc(NC(=O)Nc3ccc(C(F)(F)F)cc3)ccc2O[C@@H]1CN(C)S(=O)(=O)c1ccc(Cl)cc1` was run?
Answer: active

Question: How did the cytotoxicity call turn out when `C[C@@H]1CN([C@H](C)CO)C(=O)c2cccc(NS(=O)(=O)c3ccccc3)c2O[C@@H]1CN(C)Cc1ccc(-c2ccccc2)cc1` was run?
Answer: active

Question: Which cytotoxicity call does the source give for `Nc1ncnc2c1ncn2CCN1CCCCC1` here?
Answer: inactive

Question: For `C[C@H](CO)N1C[C@H](C)[C@H](CN(C)C(=O)Nc2cccc3ccccc23)Oc2ccc(NC(=O)Cn3cnnn3)cc2C1=O`, which cytotoxicity call is on record?
Answer: inactive

Question: With `C[C@@H]1CCCCO[C@H](CN(C)Cc2ccc(Cl)c(Cl)c2)[C@@H](C)CN([C@H](C)CO)C(=O)c2cc(NC(=O)Nc3ccc4c(c3)OCO4)ccc2O1` as the compound, how does the cytotoxicity call read?
Answer: active

Question: How did the cytotoxicity call turn out when `CC(C)NC(=O)Nc1cccc2c1O[C@@H](CN(C)S(=O)(=O)c1cn(C)cn1)[C@@H](C)CN([C@H](C)CO)C2=O` was run?
Answer: inactive

Question: For `Cc1noc(C)c1NC(=O)N(C)C[C@@H]1OCCCC[C@H](C)Oc2ccc(NC(=O)c3ccccc3)cc2C(=O)N([C@@H](C)CO)C[C@@H]1C`, which cytotoxicity call is on record?
Answer: inactive

Question: `COc1ccc([C@H]([C@H](Cc2ccccc2)OC(C)=O)N(C[C@@H](/C=C/c2ccccc2)CC(=O)N(C)C)[C@@H](Cc2ccccc2)C(OC)OC)cc1` was tested. Which cytotoxicity call did it give?
Answer: active

Question: How did the cytotoxicity call turn out when `Cc1ccc(S(=O)(=O)N(C)C[C@H]2OCCCC[C@@H](C)Oc3ccc(NC(=O)Nc4ccc(F)cc4)cc3C(=O)N([C@@H](C)CO)C[C@H]2C)cc1` was run?
Answer: active

Question: `C[C@H](CO)N1C[C@H](C)[C@H](CN(C)S(=O)(=O)c2cn(C)cn2)OCc2ccccc2-c2ccccc2C1=O` was tested. Which cytotoxicity call did it give?
Answer: inactive

Question: With `C[C@H]1CN([C@@H](C)CO)C(=O)c2cccc(NC(=O)C3CCOCC3)c2O[C@@H]1CN(C)S(=O)(=O)c1ccc(F)cc1` as the compound, how does the cytotoxicity call read?
Answer: inactive

Question: `O=C(C[C@@H]1C[C@H]2c3cc(NC(=O)Cc4ccncc4)ccc3O[C@H]2[C@@H](CO)O1)NCc1cccc(F)c1` was tested. Which cytotoxicity call did it give?
Answer: inactive

Question: With `C[C@H]1CN([C@@H](C)CO)C(=O)CCCn2cc(nn2)CO[C@H]1CN(C)C(=O)c1ccc(N2CCN(C)CC2)cc1` as the compound, how does the cytotoxicity call read?
Answer: inactive

Question: Which cytotoxicity call does the source give for `O=C(O)CCN1C(=O)NC2(CCCC2)C1=O` here?
Answer: inactive

Question: Which cytotoxicity call does the source give for `CC(C)C[C@H](NC(=O)[C@H](CCc1ccccc1)NC(=O)CN1CCOCC1)C(=O)N[C@@H](Cc1ccccc1)C(=O)N[C@@H](CC(C)C)C(=O)[C@@]1(C)CO1` here?
Answer: active

Question: How did the cytotoxicity call turn out when `COc1ccc(S(=O)(=O)N(C)C[C@H]2Oc3ccc(NS(=O)(=O)c4ccc(F)cc4)cc3CC(=O)N([C@H](C)CO)C[C@H]2C)cc1` was run?
Answer: inactive

Question: With `CC(=O)OCCc1nc(C(=O)NCc2ccc3c(c2)OCO3)cc2c1[C@@H](CCO)N([S@](=O)C(C)(C)C)C2` as the compound, how does the cytotoxicity call read?
Answer: inactive

Question: How did the cytotoxicity call turn out when `CC(C)NC(=O)N(C)C[C@H]1Oc2ccc(NC(=O)Nc3ccc4c(c3)OCO4)cc2C(=O)N([C@H](C)CO)C[C@H]1C` was run?
Answer: inactive

Question: `C[C@@H]1CN([C@@H](C)CO)C(=O)Cc2cc(NC(=O)Nc3cccc4ccccc34)ccc2O[C@@H]1CN(C)Cc1ccc(Cl)c(Cl)c1` was tested. Which cytotoxicity call did it give?
Answer: active

Question: With `Cc1ccc(N(c2ccc(C)cc2)c2cccnc2)cc1` as the compound, how does the cytotoxicity call read?
Answer: inactive
